FBA Mtb inh: inhibitors of M. tuberculosis fructose-bisphosphate aldolase; P9WQA3; purified M. tuberculosis FBA, fluorescence read-out; inhibition, % at 1 µM; actives 2.3% (n = 360,000); in the data active means inhibition above about 27%
GDH-TPI counter: inhibits GDH-TPI coupling enzymes, artifact for Mtb FBA screen | GDH-TPI coupled enzyme counterscreen, NADH absorbance | inhibition, % at 4.8 µM | actives 1.2% (n = 360,000) | AID 588335; in the data active means inhibition above about 30%
TcdB inh: TcdB glycohydrolase inhibition; P18177; TcdB glycohydrolase enzymatic assay, plate reader; inhibition, % at 9.99 µM; actives 0.24% (n = 350,000); AID 652162; in the data active means inhibition above about 10%
Yp Topo-I inh: inhibitors of Yersinia pestis topoisomerase I; activity, % at 10 µM; actives 0.064% (n = 360,000); Y. pestis Topo-I cleavage product accumulation, plate reader; AID 504884; in the data active means activity above about 50%, passing the limit was not always enough
PrPC TRFRET: reduces human prion protein on the cell surface; P04156; cell surface PrPC, TR-FRET read-out; inhibition, % at 13.8 µM; actives 0.43% (n = 370,000); AID 720596; in the data active means inhibition above about 24%
PrPC TRFRET cf: confirmation of inhibitors of cell surface human prion protein. shares compounds with PrPC TRFRET. cell surface PrPC level, TR-FRET. inhibition, % at 13.8 µM. actives 65% (n = 1,500). AID 743200; in the data active means inhibition above about 25%
LD9 cytotox: kills or reduces viability of LD9 cells in PrPc counter-screen; shares compounds with PrPC TRFRET; actives 29% (n = 1,500); inhibition, % at 13.8 µM; AID 743201; LD9 cells cytotoxicity, luminescence viability; in the data active means inhibition above about 9.5%
Each line names hits and unclear results; the compound was inactive in the other large screens (follow-up assays come after a bar, where shown). A selection: hits, their analogues and other compounds. The true share with any hit is near 3.2%.

Brc1ccc2nc(-c3ccco3)c(Cc3ccccc3)n2c1	PrPC TRFRET 37 (no result: GDH-TPI counter, Yp Topo-I inh) | PrPC TRFRET cf 66 | LD9 cytotox inactive
Cc1[nH]c(=O)c(C#N)c(C)c1CSc1ncccn1	PrPC TRFRET 28.6 | PrPC TRFRET cf 24.8 | LD9 cytotox inactive
CC(=O)N1CCCc2cc(S(=O)(=O)N3CCCC(C(=O)Nc4cccc(F)c4)C3)ccc21 (configuration not stated)	PrPC TRFRET 36.2 | PrPC TRFRET cf 24.4 | LD9 cytotox 11.5
Nc1ccc(S(=O)(=O)NNC(=O)C(=O)NNc2ccccc2)cc1	none
CCOC(=O)c1ccc(NC(=O)C2CCN(S(=O)(=O)c3ccccc3)CC2)cc1	none
C[C@@H]1CC[C@H]2[C@@H](C)C(=O)O[C@@H]3O[C@@]4(C)CC[C@@H]1[C@]32OO4	none
CC(C)Nc1ncnc2ccc(Br)cc12	PrPC TRFRET 25 | PrPC TRFRET cf 34 | LD9 cytotox inactive
CO[C@H]1CN(C)C(=O)c2ccc(NS(C)(=O)=O)cc2OC[C@H](C)N(C(=O)C2CCCCC2)C[C@@H]1C	none (no result: FBA Mtb inh, GDH-TPI counter, Yp Topo-I inh, PrPC TRFRET)
Cc1ccc(Cc2c(-c3ccccc3)nc3cc(C)ccn23)cc1	none
CCC(=O)NC(c1ccc(Cl)cc1Cl)c1ccc2cccnc2c1O (configuration not stated)	PrPC TRFRET 28.5 | PrPC TRFRET cf inactive | LD9 cytotox 24.8
Cc1cc(C(=O)CSc2nc(N)cc(N)n2)c(C)n1CC1CCCO1 (configuration not stated)	none
CCCC(=O)Nc1nnc(-c2cccc(OCC)c2)s1	none (no result: TcdB inh)
CCN(CC)S(=O)(=O)c1ccc(C(=O)NCc2ccc3c(c2)cc(C)n3C)cc1	PrPC TRFRET 36.2 | PrPC TRFRET cf inactive | LD9 cytotox inactive
CCCCSc1nc2c([nH]1)c(=S)n(C)c(=O)n2C	none
CC(C)(C)c1ccc(OCCC(=O)Nc2cccc(S(=O)(=O)N3CCOCC3)c2)cc1	PrPC TRFRET 24.8 | PrPC TRFRET cf inactive | LD9 cytotox inactive
CCCC(=O)Nc1ccc2c(c1)OC[C@H](C)N(Cc1ccccn1)C[C@H](C)[C@@H](OC)CN(C)C2=O	none (no result: FBA Mtb inh, GDH-TPI counter, Yp Topo-I inh, PrPC TRFRET)
COc1ccc(-c2nc3ccc(Br)cn3c2Cc2cccc(F)c2)cc1OC	PrPC TRFRET 36 (no result: GDH-TPI counter, Yp Topo-I inh) | PrPC TRFRET cf 65 | LD9 cytotox inactive
CCOC(=O)N1CCN(C(=O)/C(=C/c2ccc(OC)c(OC)c2)NC(=O)c2ccccc2)CC1	PrPC TRFRET 28.9 | PrPC TRFRET cf inactive | LD9 cytotox inactive
CC1CCCCN1C(=O)COc1ccc2ccc(=O)oc2c1 (configuration not stated)	none
C[C@@H]1CCCCO[C@@H](CN(C)C(=O)c2ccccc2)[C@H](C)CN([C@H](C)CO)C(=O)c2cc(NC(=O)NC3CCCCC3)ccc2O1	none (no result: FBA Mtb inh, GDH-TPI counter, Yp Topo-I inh, PrPC TRFRET)
Cc1noc(C)c1NC(=O)Nc1ccc2c(c1)C(=O)N([C@H](C)CO)C[C@H](C)[C@H](CN(C)Cc1ccc(Cl)c(Cl)c1)OCCCC[C@@H](C)O2	none (no result: FBA Mtb inh, GDH-TPI counter, Yp Topo-I inh, PrPC TRFRET)
O=C(N/N=C/c1c(O)n(CCc2ccc(F)cc2)c(=O)[nH]c1=O)c1ccccc1	none
COc1ccc(Cl)cc1-c1n[nH]c(=S)o1	PrPC TRFRET 68.9 (no result: TcdB inh) | PrPC TRFRET cf 84.5 | LD9 cytotox inactive
CCCC(=O)NC(c1ccc(C(C)C)cc1)c1ccc2cccnc2c1O (configuration not stated)	none
O=C(Nc1oc2ccccc2c(=O)c1-c1ccc2c(c1)OCO2)c1ccco1	PrPC TRFRET 33.5 | PrPC TRFRET cf 28.0 | LD9 cytotox inactive
CC(C)CC#Cc1cnc2c(c1)C(=O)N([C@@H](C)CO)C[C@@H](C)[C@H](CN(C)Cc1ccc3c(c1)OCO3)O2	none (no result: FBA Mtb inh, GDH-TPI counter, Yp Topo-I inh, PrPC TRFRET)
O=C(O)c1ccc(NC2=C/C(=N/S(=O)(=O)c3cccs3)c3ccccc3C2=O)cc1	none
Cn1nc(C(F)(F)F)c(/C=N/OC(=O)c2ccccc2Cl)c1SCc1ccccc1Cl	PrPC TRFRET 70.4 (no result: TcdB inh) | PrPC TRFRET cf 82.4 | LD9 cytotox inactive
O=C(Cc1ccccc1)N1CC[C@H]2[C@H](CO)Nc3ccc(Br)cc3[C@H]21	none (no result: FBA Mtb inh, GDH-TPI counter, Yp Topo-I inh, PrPC TRFRET)
C[C@H]1CN([C@@H](C)CO)C(=O)Cc2cc(NC(=O)CCC(F)(F)F)ccc2O[C@H]1CN(C)Cc1ccc2c(c1)OCO2	none (no result: FBA Mtb inh, GDH-TPI counter, Yp Topo-I inh, PrPC TRFRET)
CCOc1ccc(/C(O)=C2/C(=O)C(=O)N(c3ccccn3)C2c2ccc(C)cc2)c(C)c1 (configuration not stated)	PrPC TRFRET 39.7 | PrPC TRFRET cf 51.8 | LD9 cytotox inactive
Cc1noc(C)c1NC(=O)Nc1cccc2c1O[C@H](CN(C)S(=O)(=O)c1ccc(Cl)cc1)[C@H](C)CN([C@H](C)CO)C2=O	none (no result: FBA Mtb inh, GDH-TPI counter, Yp Topo-I inh, PrPC TRFRET)
C[C@H](CO)N1C[C@H](C)[C@@H](CN(C)C(=O)Cc2ccccc2)OCCCC[C@H](C)Oc2ccc(NC(=O)c3ccccc3)cc2C1=O	none (no result: FBA Mtb inh, GDH-TPI counter, Yp Topo-I inh, PrPC TRFRET)
CC(C)(C)NC(=O)C(c1ccncc1)N(Cc1ccc(F)cc1)C(=O)c1ccc(-c2ccccc2)[nH]1 (configuration not stated)	PrPC TRFRET 27.0 | PrPC TRFRET cf inactive | LD9 cytotox inactive
CCC(C)NC(=O)CCC(=O)OC1O[C@H]2OC3(C)CC[C@H]4[C@H](C)CCC(C1C)C24OO3 (some centres not stated)	PrPC TRFRET 28.1 | PrPC TRFRET cf 30.8 | LD9 cytotox 21.4
CN=c1scc(C)n1/N=C/c1cc(Br)c(O)c(OC)c1	none
O=C(NC1CCCCN(Cc2cccc(C(F)(F)F)c2)C1=O)c1ccc(COc2ccccc2)cc1 (configuration not stated)	PrPC TRFRET 25.5 (no result: FBA Mtb inh, GDH-TPI counter, TcdB inh, Yp Topo-I inh) | PrPC TRFRET cf 24.9 | LD9 cytotox inactive
O=C(Nc1cccc(F)c1)N1CC(=O)N2[C@H](CO)[C@H](c3ccc(-c4ccccc4)cc3)[C@@H]2C1	none (no result: FBA Mtb inh, GDH-TPI counter, Yp Topo-I inh, PrPC TRFRET)
S=c1[nH]nc(-c2ccccc2)o1	none (no result: TcdB inh)
CCC(=O)N(C)C[C@@H]1Oc2cc(-c3ccncc3)ccc2S(=O)(=O)N([C@H](C)CO)C[C@@H]1C	none (no result: FBA Mtb inh, GDH-TPI counter, Yp Topo-I inh, PrPC TRFRET)
COCc1cn(CC[C@H]2CC[C@H](NC(=O)c3ccc(F)cc3)[C@@H](CO)O2)nn1	none (no result: FBA Mtb inh, GDH-TPI counter, Yp Topo-I inh, PrPC TRFRET)
Cc1cc(=O)oc2cc(OCC(=O)NCCCN3CCCC3=O)c(Cl)cc12	none
CC(=O)Oc1ccc(-c2ccc(C(=O)Nc3cccc(S(=O)(=O)N4CCOCC4)c3)cc2)cc1	PrPC TRFRET 24.9 | PrPC TRFRET cf inactive | LD9 cytotox inactive
CCN(C(=O)COC(=O)c1cc(-c2ccc(C)o2)nc2ccccc12)C1CCS(=O)(=O)C1 (configuration not stated)	none
C/C(N)=C(/C#N)C(=O)CSc1nc2ccccc2c(=O)n1Cc1ccc(F)cc1	none
Clc1cccc(Cc2c(-c3ccco3)nc3ccc(Br)cn23)c1	PrPC TRFRET 42 (no result: GDH-TPI counter, Yp Topo-I inh) | PrPC TRFRET cf 51 | LD9 cytotox inactive
CCOC(=O)c1ccc(NC(=O)C2CCCN(S(=O)(=O)c3ccc(F)cc3)C2)cc1 (configuration not stated)	PrPC TRFRET 29.9 (no result: TcdB inh) | PrPC TRFRET cf inactive | LD9 cytotox inactive
